Several values for one entry are separate records, joined by “and”; a condition that tells them apart may be missing. Equal entries are not always repeated. Records with an inconclusive call do not appear. A structure can be active in one record and inactive in another. Activity calls are given as the source filed them. Calls follow the shape of the dose curve; as a rule, active = well fitted cell-killing curve with a large enough effect in the repeat runs; inconclusive = weak or mixed curves, or effect the other way; inactive = no such curve, though single readings can be large or run the other way.
Experiment: qHTS assay to identify small molecule agonists of the estrogen receptor alpha (ER-alpha) signaling pathway in the presence of an antagonist - cell viability counter screen (AID 1259386);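 also: cells exposed to compounds for 22 h at 37 °C before the viability read; nearly all actives have a fitted effect of over 30% in size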
Conditions: VM7Luc4E2 viability, CellTiter-Fluor fluorescence, 22 h; series mostly up to 92.4 µM; activity change, negative = cytotoxicity: at the top concentration
Description: National Center for Advancing Translational Sciences [NCATS]
NIH Chemical Genomics Center [NCGC]
U.S. Environmental Protection Agency [EPA]
National Institutes of Environmental Health Sciences [NIEHS]
National Toxicology Program [NTP]
U.S. Food and Drug Administration [FDA]
Estrogen receptor (ER), a member of nuclear hormone receptor plays an important role in development, metabolic homeostasis and reproduction. Two subtypes of ER, ER-alpha and ER-beta, have similar expression patterns with some uniqueness in both types. Endocrine disrupting chemicals (EDCs) and their interactions with steroid hormone receptors like ER causes disruption of normal endocrine function. Therefore, it is important to understand the effect of environmental chemicals in ER signaling pathway. For identifying ER agonists, VM7Luc4E2 cell line has been used in the current assay.
VM7Luc4E2 cell line (provided by Denison MS, University of California) endogenously expresses full-length ER-alpha and is stably transfected with a plasmid containing four estrogen responsive elements (ERE) upstream of a luciferase reporter gene. This current screening for measuring luciferase reporter gene activity using VM7Luc4E2 cells against Tox21 10K library collection is a confirmation study on agonist mode screening in presence of ER-antagonist (ICI-182,780) at 10.0nM final concentration. The cytotoxicity of the compounds was tested in parallel by measuring the cell viability using CellTiter-Fluor assay system (Promega, Madison, WI) in the same wells.
Tox21 Assay Protocol Summary:
VM7Luc4E2 cells were cultured in phenol red free assay medium containing 10% charcoal stripped FBS for 5 days prior to the assay. The cells were dispensed at 4,000 cells in 4uL of assay medium per well into white wall/solid-bottom 1536-well plates (Corning Life Sciences, Corning, NY) using a Multidrop Combi (Thermo Fisher Scientific Inc., Waltham, MA) dispenser. After the assay plates were incubated at 37C and 5% CO2 for 24hr, 1uL of 10.0nM (final concentration) ICI-182,780 or assay buffer was added using two separate tips of Flying Reagent Dispenser (FRD, Aurora Discovery, San Diego, CA). Then 23nL of compounds dissolved in DMSO at 15 concentrations and positive controls or DMSO only was transferred to the assay plates by a Pintool station (Wako, San Diego, CA). The assay plates were incubated at 37C and 5% CO2 for 22hr. After 21hr incubation at 37C, 1uL/well CellTiter-Fluor reagent (Promega Corporation, Madison, WI) was added to each well using FRD and after 1hr incubation at 37C and 5% CO2, the fluorescence signal was measured on ViewLux plate reader (PerkinElmer, Shelton, CT).
% is scaled to controls: 0 for no effect and ±100 for the full control effect; potency is read from the fitted curve at half-maximal effect.

SMILES | activity change, negative = cytotoxicity | Potency
C1CCCC1 | 1.57% (inactive) | –
CC(C)(C)C(=O)OCOC(=O)C1N2C(=O)CC2S(=O)(=O)C1(C)C (stereo not given) | 2.65% [at 42.5 µM] (inactive) | –
N=C1N=C(N)c2ccccc21 | -0.429% (inactive) | –
CCOC(=O)c1nc(C(Cl)(Cl)Cl)n(-c2ccc(Cl)cc2Cl)n1 | -5.93% (inactive) | –
Cc1ccc2oc(CN(Cc3ccccc3)C(=O)Nc3c(F)cc(F)cc3F)c(-c3ccc(Cl)cc3)c2c1 | 2.73% (inactive) | –
Nc1c(Cl)cc(Cl)cc1Cl | -0.541% (inactive) | –
COc1cccc2c1C(=O)c1c(O)c3c(c(O)c1C2=O)C[C@@](O)(C(=O)CO)C[C@@H]3O[C@H]1C[C@H](N)[C@H](O[C@@H]2CCCCO2)[C@H](C)O1 | – | 23.7 µM (active)
C[n+]1cc2c3c(ccc2c2ccc4cc5c(cc4c21)OCO5)OCO3 | – | 13 µM (active)
Cc1onc(-c2ccccc2Cl)c1C(=O)N[C@@H]1C(=O)N2[C@@H]1SC(C)(C)[C@@H]2C(=O)O | -0.0069% [at 42.5 µM] (inactive) | –
CCCCCCCC(=O)[O-].CCCCCCCC(=O)[O-].[Zn+2] | 8.61% [at 42.5 µM] (inactive) | –
CC(=O)S[C@@H]1CC2=CC(=O)CC[C@]2(C)[C@H]2CC[C@@]3(C)[C@@H](CC[C@@]34CCC(=O)O4)[C@H]12 | 4.1% (inactive) | –
CSc1cnc(C)cn1 | 1.34% [at 240 µM] (inactive) | –
Cc1cc2c(cc1C(F)(F)F)N(C(=O)Nc1ccc(Oc3cccnc3C)nc1)CC2 | -5.14% (inactive) | –
CC(C)c1ccc2c(c1)CC[C@H]1[C@](C)(CN)CCC[C@]21C | 7.24% (inactive) | –
CCCCc1oc2ccc(NS(C)(=O)=O)cc2c1C(=O)c1ccc(OCCCN(CCCC)CCCC)cc1 | – | 33.5 µM (active)
CCC(C)Nc1ccc(NC(C)CC)cc1 (stereo not given) | – | 17.6 µM (active)
CSc1ccc2c(c1)C(N1CCN(C)CC1)Cc1ccccc1S2 (stereo not given) | 11.9% [at 42.5 µM] (inactive) | –
CCCCCCC[N+](CC)(CC)CCCCc1ccc(Cl)cc1 | – | 26.6 µM (active)
Nc1c2ccccc2nc2ccccc12 | 6.67% [at 42.5 µM] (inactive) | –
O=C1CCCc2c1cc1ccc3cccc4ccc2c1c34 | 5.84% (inactive) | –

SMILES | activity change, negative = cytotoxicity | Potency
CCC(C)(C)C1CCCCC1OC(C)=O (stereo not given) | 4.93% (inactive) | –
O=C(OC[C@H]1O[C@@H](OC(=O)c2cc(O)c(O)c(OC(=O)c3cc(O)c(O)c(O)c3)c2)[C@H](OC(=O)c2cc(O)c(O)c(OC(=O)c3cc(O)c(O)c(O)c3)c2)[C@@H](OC(=O)c2cc(O)c(O)c(OC(=O)c3cc(O)c(O)c(O)c3)c2)[C@@H]1OC(=O)c1cc(O)c(O)c(OC(=O)c2cc(O)c(O)c(O)c2)c1)c1cc(O)c(O)c(OC(=O)c2cc(O)c(O)c(O)c2)c1 | – | 18.5 µM (active)
CCCC(C)c1ccccc1O (stereo not given) | 1.38% (inactive) | –
CC(=O)SC[C@@H](Cc1ccccc1)C(=O)NCC(=O)OCc1ccccc1 | 4.99% [at 42.5 µM] (inactive) | –
CC/C(=C(\c1ccc(O)cc1)c1ccc(OCCN(C)C)cc1)c1ccccc1 | – | 68.7 µM (active)
O=C(NO)C1(NS(=O)(=O)c2ccc(Oc3ccc(F)cc3)cc2)CCOCC1 | -7.49% (inactive) | –
CCCCC(CC)COP(=O)(O)OCC(CC)CCCC (stereo not given) | -6.13% (inactive) | –
Clc1ccc2cc3ccccc3cc2c1 | 5.97% (inactive) | –
CN(C)[C@@H]1C(=O)C(C(N)=O)=C(O)[C@@]2(O)C(=O)C3=C(O)c4c(O)ccc(Cl)c4[C@@H](O)[C@H]3C[C@@H]12 | 0.848% [at 42.5 µM] (inactive) | –
O=C(Oc1ccccc1)c1ccccc1C(=O)Oc1ccccc1 | -3.88% (inactive) | –
CO[Si](CCCNc1ccccc1)(OC)OC | -0.659% (inactive) | –
Oc1ccc(N=Nc2ccccc2)cc1 | – | 27.7 µM (active)
COC(=O)c1cc(Cl)ccc1OC | 0.051% [at 42.5 µM] (inactive) | –
Cn1cc(C(=O)[C@@H]2CCc3nc[nH]c3C2)c2ccccc21 | -4.43% [at 42.5 µM] (inactive) | –
CC(C)(C)CC(C)(C)c1ccc(O)c(Cc2ccc(Cl)cc2Cl)c1 | – | 29.8 µM (active)
Cc1cc(O)c(C(C)(C)C)cc1Sc1cc(C(C)(C)C)c(O)cc1C | – | 48.5 µM (active)
O=c1cc(-c2ccc(O)cc2)oc2cc(O)cc(O)c12 | – | inactive and 48.6 µM (active)
[Cl][Au]([Cl])[Cl] | – | 43.3 µM (active)
CCCN(CCC)c1c([N+](=O)[O-])cc(C(F)(F)F)c(N)c1[N+](=O)[O-] | – | 60.9 µM (active)
CCN(C(=O)N(CC)c1ccccc1)c1ccccc1 | 1.25% (inactive) | –

Reference: PubChem BioAssay (Tox21)
